Experimental data taken from PubChem BioAssay (NCATS).
Results filed as inconclusive are left out. Entries that show only a call come without a potency. The source made the active and inactive calls. Calls follow the shape of the dose curve; as a rule, active = well fitted inhibition curve with a large enough effect; inconclusive = small, poorly fitted or top-dose-only effect; inactive = flat fitted curve, though single readings scatter.

test system: CP262; test: qHTS profiling for inhibitors of Plasmodium falciparum proliferation (AID 504749); also: nearly all actives have a fitted effect of over 60% in size; conditions: P. falciparum in erythrocytes, SYBR Green DNA, 72 h; series mostly up to 28.7 µM
Procedure, shortened: (§1)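 Each compound contacts P. falciparum-infected red blood cells for 72 h at 37 C; lysis buffer (Tris, EDTA, saponin, Triton X, SYBR Green I) is added and fluorescence measured next morning; values normalized to controls.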
Potency is read from the fitted curve at half-maximal effect.

SMILES | Potency
COC(=O)Nc1nc2ccc(C(=O)c3cccs3)cc2[nH]1 | inactive
Clc1ccccc1C(c1ccccc1)(c1ccccc1)n1ccnc1 | 1.02 µM (active)
Cc1cn([C@H]2C=C[C@@H](CO)O2)c(=O)[nH]c1=O | inactive
CCOC(=O)c1ncn2c1CN(C)C(=O)c1cc(F)ccc1-2 | inactive
CN(C)CCC=C1c2ccccc2C=Cc2ccccc21 | inactive
CN(C)CCOC(c1ccccc1)c1ccccc1 | inactive
O=C(c1ccc(OCCN2CCCCC2)cc1)c1c(-c2ccc(O)cc2)sc2cc(O)ccc12 | inactive
O=c1[nH]cc(F)c(=O)[nH]1 | inactive
CN(Cc1cnc2nc(N)nc(N)c2n1)c1ccc(C(=O)N[C@@H](CCC(=O)O)C(=O)O)cc1 | inactive
CC(C)NCC(O)COc1ccc(CCOCC2CC2)cc1 (configuration not stated) | inactive
Nc1nc2c(ncn2COC(CO)CO)c(=O)[nH]1 | inactive
COc1ccc(CCN(C)CCCC(C#N)(c2ccc(OC)c(OC)c2)C(C)C)cc1OC (configuration not stated) | inactive
CN1CCC(=C2c3ccccc3CC(=O)c3sccc32)CC1 | inactive
Clc1ccc2c(c1)C(N1CCNCC1)=Nc1ccccc1O2 | inactive
OCCN1CCN(CCCN2c3ccccc3Sc3ccc(C(F)(F)F)cc32)CC1 | 5.36 µM (active)
Clc1ccc(C(c2ccccc2Cl)C(Cl)Cl)cc1 (configuration not stated) | inactive
COc1nc(C)nc(Cl)c1NC1=NCCN1 | inactive
Cn1ccc2cc3c(cc21)CCN3C(=O)Nc1cccnc1 | inactive
CC(COc1ccccc1)N(CCCl)Cc1ccccc1 (configuration not stated) | inactive
CC1(CN2CCC(n3c(=O)[nH]c4ccccc43)CC2)OCc2ccccc2-n2cccc21 (configuration not stated) | inactive
NC12CC3CC(CC(C3)C1)C2 | inactive
CC12CC3CC(C)(C1)CC(N)(C3)C2 | inactive
CC(C)NCC(O)c1ccc(O)c(O)c1 (configuration not stated) | inactive
CNCCCC12CCC(c3ccccc31)c1ccccc12 | inactive
CC(=O)OCC(CCn1cnc2cnc(N)nc21)COC(C)=O | inactive
CCOC(=O)Nc1ccc(NCc2ccc(F)cc2)nc1N | 12 µM (active)

test system: CP265; test: as above; conditions: P. falciparum in erythrocytes, SYBR Green DNA, 72 h; series mostly up to 28.7 µM
Procedure, shortened: as §1

SMILES | Potency
COC(=O)Nc1nc2ccc(C(=O)c3cccs3)cc2[nH]1 | inactive
Clc1ccccc1C(c1ccccc1)(c1ccccc1)n1ccnc1 | 0.708 µM (active)
Cc1cn([C@H]2C=C[C@@H](CO)O2)c(=O)[nH]c1=O | inactive
CCOC(=O)c1ncn2c1CN(C)C(=O)c1cc(F)ccc1-2 | inactive
CCC1(c2ccccc2)C(=O)NCNC1=O | inactive
CN(C)CCC=C1c2ccccc2C=Cc2ccccc21 | inactive
CCCCc1oc2ccccc2c1C(=O)c1cc(I)c(OCCN(CC)CC)c(I)c1 | 7.08 µM (active)
Nc1nc2c(ncn2COC(CO)CO)c(=O)[nH]1 | inactive
COc1ccc(CCN(C)CCCC(C#N)(c2ccc(OC)c(OC)c2)C(C)C)cc1OC (configuration not stated) | inactive
CN1CCC(=C2c3ccccc3CC(=O)c3sccc32)CC1 | 10 µM (active)
OCCN1CCN(CCCN2c3ccccc3Sc3ccc(C(F)(F)F)cc32)CC1 | 11.2 µM (active)
Clc1ccc(C(c2ccccc2Cl)C(Cl)Cl)cc1 (configuration not stated) | inactive
COc1nc(C)nc(Cl)c1NC1=NCCN1 | inactive
CC(C)(Oc1ccc(C2CC2(Cl)Cl)cc1)C(=O)O (configuration not stated) | inactive
NC12CC3CC(CC(C3)C1)C2 | inactive
CC[C@@]1(O)C(=O)OCc2c1cc1n(c2=O)Cc2cc3c(CN(C)C)c(O)ccc3nc2-1 | 6.31 µM (active)
COc1ccccc1OCCNCC(O)COc1cccc2[nH]c3ccccc3c12 (configuration not stated) | 8.91 µM (active)
CN(C)C(=N)N=C(N)N | inactive
CC12CC3CC(C)(C1)CC(N)(C3)C2 | inactive
CN(C)CCCN1c2ccccc2CCc2ccc(Cl)cc21 | inactive
CC(C)NCC(O)c1ccc(O)c(O)c1 (configuration not stated) | inactive
CC(=O)OCC(CCn1cnc2cnc(N)nc21)COC(C)=O | inactive
CCOC(=O)Nc1ccc(NCc2ccc(F)cc2)nc1N | 11.2 µM (active)

test system: CP266; test: as above; conditions: P. falciparum in erythrocytes, SYBR Green DNA, 72 h; series mostly up to 28.7 µM
Procedure, shortened: as §1

SMILES | Potency
COC(=O)Nc1nc2ccc(C(=O)c3cccs3)cc2[nH]1 | inactive
CCC1(c2ccccc2)C(=O)NCNC1=O | inactive
CN(C)CCC=C1c2ccccc2C=Cc2ccccc21 | inactive
CCCCc1oc2ccccc2c1C(=O)c1cc(I)c(OCCN(CC)CC)c(I)c1 | inactive
CN(C)CCOC(c1ccccc1)c1ccccc1 | inactive
O=C1c2c(O)ccc(O)c2C(=O)c2c(NCCNCCO)ccc(NCCNCCO)c21 | 5.1 µM (active)
O=c1[nH]cc(F)c(=O)[nH]1 | inactive
O=c1c(O)c(-c2ccc(O)c(O)c2)oc2cc(O)cc(O)c12 | inactive
CN(Cc1cnc2nc(N)nc(N)c2n1)c1ccc(C(=O)N[C@@H](CCC(=O)O)C(=O)O)cc1 | inactive
CC(C)NCC(O)COc1ccc(CCOCC2CC2)cc1 (configuration not stated) | inactive
CN1CCC(=C2c3ccccc3CC(=O)c3sccc32)CC1 | inactive
Clc1ccc2c(c1)C(N1CCNCC1)=Nc1ccccc1O2 | inactive
Clc1ccc(C(c2ccccc2Cl)C(Cl)Cl)cc1 (configuration not stated) | inactive
CC(COc1ccccc1)N(CCCl)Cc1ccccc1 (configuration not stated) | inactive
CC1(CN2CCC(n3c(=O)[nH]c4ccccc43)CC2)OCc2ccccc2-n2cccc21 (configuration not stated) | inactive
CC(C)(Oc1ccc(C2CC2(Cl)Cl)cc1)C(=O)O (configuration not stated) | inactive
NC12CC3CC(CC(C3)C1)C2 | inactive
CC[C@@]1(O)C(=O)OCc2c1cc1n(c2=O)Cc2cc3c(CN(C)C)c(O)ccc3nc2-1 | inactive
COc1ccccc1OCCNCC(O)COc1cccc2[nH]c3ccccc3c12 (configuration not stated) | inactive
CN(C)C(=N)N=C(N)N | inactive
CC12CC3CC(C)(C1)CC(N)(C3)C2 | inactive
Nc1c2c(nc3ccccc13)CCCC2 | inactive
CNCCCC12CCC(c3ccccc31)c1ccccc12 | inactive
